# The list is not random: actives were taken first. Their share in the collection is about 3%.
# SENP8 block-1 – human SENP8 protease inhibitors, primary screen, biochemical, fluorescence, Nedd8 protein substrate, uHTS; Sentrin-specific protease 8 (Homo sapiens), Q96LD8; recombinant SENP8; inhibition, % at 20 µM; actives 0.64% (n = 360,000); in the data active = inhibition mostly above about 40%, no sharp cut-off; inactive = mostly below about 27%
# Target sequence (Q96LD8 whole entry, looked up): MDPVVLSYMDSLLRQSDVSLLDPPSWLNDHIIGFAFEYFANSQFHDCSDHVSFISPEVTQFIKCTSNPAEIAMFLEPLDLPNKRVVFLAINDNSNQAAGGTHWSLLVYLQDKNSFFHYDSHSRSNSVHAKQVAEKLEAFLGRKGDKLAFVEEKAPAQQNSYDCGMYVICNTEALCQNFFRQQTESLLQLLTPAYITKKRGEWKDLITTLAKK
# PPC-1+TRAIL kill – compounds killing PPC-1 cancer cells with TRAIL present, primary screen, TRAIL potentiator project, ATPLite luminescence, uHTS; PPC-1 cells + TRAIL, ATPLite viability luminescence; cell killing (% activity), % at 4 µM or 5 µM; actives 0.41% (n = 220,000); AID 1443, 2008;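 active = cell killing above 50% in the first pass at 4 µM, then a duplicate retest at 5 µM averaging 50% or more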;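 also: plate controls were cells with TRAIL plus DMSO for no effect and medium-only wells lacking cells for full effect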
# C8 TRAIL sens – viability loss with TRAIL in NB7+C8 cells, primary screen, TRAIL sensitizer project, cell-based, ATPlite luminescence; inhibition (viability loss, TRAIL sensitization), % at 10 µM; actives 1% (n = 360,000); AID 624354, 2012;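 active = compounds causing at least 50% loss of cell viability in the single-dose screen, relative to plate controls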
# SENP7 inh – SENP7 protease inhibitors, primary screen, biochemical, luminescence, uHTS | inhibition, % at 5 µM | recombinant SENP7, Z-RLRGG-aminoluciferin luminescence, 40 min | actives 1.5% (n = 330,000) | Sentrin-specific protease 7 (Homo sapiens), Q9BQF6;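 active = inhibition above about 50% at the single test dose, limit read from the data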;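 also: plate controls were DMSO with enzyme for no effect and no enzyme buffer wells for full effect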
# SENP8 block-2 – SENP8 protease inhibitors, primary screen, biochemical, luminescence; Sentrin-specific protease 8 (Homo sapiens), Q96LD8; purified SENP8, Z-RLRGG-aminoluciferin cleavage; inhibition, % at 10 µM; actives 1.2% (n = 330,000); AID 2540, 2010; in the data active = inhibition above about 50%
# SENP6 block – SENP6 protease inhibitors, primary screen, biochemical, luminescence, uHTS; Recombinant SENP6 catalytic domain, aminoluciferin luminescence; actives 1.8% (n = 330,000); inhibition, % at 10 µM; AID 2599, 2010; Sentrin-specific protease 6 (Homo sapiens), Q9GZR1;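 active = inhibition above about 50% at the single tested dose, limit read from the data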;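 also: plate controls were DMSO wells with enzyme for no effect and DMSO wells lacking enzyme for full effect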
# PPC1 cytotox – cytotoxicity in PPC-1 cells, confirmation, cytotoxicity control for TRAIL apoptosis potentiator project, cell-based, ATP content luminescence; shares compounds with PPC-1+TRAIL kill; actives 50% (n = 1,200); cytotoxicity, % at 5 µM; PPC-1 viability, ATPlite luminescence, overnight;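 active = reconfirmed compounds whose average cytotoxicity reaches 50% or more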;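 also: 0% = DMSO-treated cells and 100% = wells holding medium but no cells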
# SENP8 confirm – SENP8 protease inhibitors, retest, confirmation, biochemical, luminescence, single concentration. shares compounds with SENP7 inh. Recombinant SENP8, Z-RLRGG-aminoluciferin luminescence, 60 min. inhibition, % at 12.5 µM. actives 40% (n = 6,200). AID 488912, 2010;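 active = mean inhibition across replicates above about 50%, limit read from the data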
# SENP6 conf – SENP6 protease inhibitors, confirmation, biochemical, luminescence, single concentration. actives 58% (n = 6,200). inhibition, % at 12.5 µM. shares compounds with SENP7 inh. recombinant SENP6, Z-RLRGG-aminoluciferin luminescence
# SENP7 confirm – SENP7 protease inhibitors, retest, confirmation, biochemical, luminescence, single concentration; recombinant SENP7, Z-RLRGG-aminoluciferin luminescence, 40 min; shares compounds with SENP7 inh; inhibition, % at 12.5 µM; actives 69% (n = 6,200)
# Casp3 SENP sel – caspase-3 protease inhibitors, confirmation, selectivity assay for SENP inhibitor project, biochemical, single concentration | shares compounds with SENP7 inh | purified caspase-3, Z-DEVD-aminoluciferin luminescence, 60 min | inhibition, % at 12.5 µM | actives 60% (n = 6,200) | AID 488918, 2010;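 active = mean inhibition above about 50%, limit read from the data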;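 also: plate controls were enzyme with DMSO for no effect and wells without caspase-3 for full effect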
# Target sequence (P42574 28-227 limits assumed): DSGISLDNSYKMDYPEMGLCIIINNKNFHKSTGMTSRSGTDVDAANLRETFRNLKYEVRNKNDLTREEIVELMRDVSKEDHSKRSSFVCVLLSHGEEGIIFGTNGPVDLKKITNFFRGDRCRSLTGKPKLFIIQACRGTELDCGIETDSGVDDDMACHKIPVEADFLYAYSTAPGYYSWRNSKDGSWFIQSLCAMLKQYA
# Luc interf – luminescence interference (SENP counter-screen); inhibition, % at 12.5 µM; Pre-incubated SENP8/Z-RLRGG-aminoluciferin, luciferase luminescence interference; actives 39% (n = 6,200); shares compounds with SENP7 inh;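 active = mean inhibition above about 50% when retested at one dose, limit read from the data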;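 also: plate controls were DMSO wells with completed reaction for no effect and substrate without enzyme for full effect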
# * = called active by the depositor; . = no result given.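 The calls were made as follows, unless noted: active = mean inhibition above about 50% in the one-dose retest (limit read from the data); inactive = the rest.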
SMILES,SENP8 block-1,PPC-1+TRAIL kill,C8 TRAIL sens,SENP7 inh,SENP8 block-2,SENP6 block,PPC1 cytotox,SENP8 confirm,SENP6 conf,SENP7 confirm,Casp3 SENP sel,Luc interf
CSc1ccc(S(=O)(=O)NC2CCCCCC2)cc1,17,0,-9,-7,-2,-3,1,.,.,.,.,.
CSc1ccc(/C=C/C(=O)NC(=O)c2ccccc2O)cc1,-392,60*,52*,48,79*,93*,62*,22,15,10,5,18
O=C(/C=C/c1ccc(Br)cc1)NC(=O)c1ccccc1O,-32,62*,63*,64*,78*,87*,62*,-4,55*,79*,10,24
COc1ccc(NC(=O)C[C@H]2C(=O)N(CCc3ccccc3)C[C@@H]2c2ccc(OC)cc2)cc1,-35,.,2,.,.,.,.,.,.,.,.,.
CN(C)CCCNC(=O)C[C@H]1C[C@H](C(=O)N2CCCCC2)[C@@]2(C)c3[nH]c4cc(CCC(=O)N(C)C)ccc4c3CCN2C1=O,2,.,0,-12,.,.,.,.,.,.,.,.
O=C(COc1ccc(S(=O)(=O)N2CCCCC2)cc1)N1CCCC1,14,.,10,10,1,0,.,.,.,.,.,.
CCOc1ccc(-c2ccc(SC)nn2)cc1,5,91*,92*,97*,93*,98*,91*,93*,98*,102*,98*,36
COc1ccc(NC(=O)CCNC(=O)c2ccccc2Cl)cc1S(=O)(=O)N1CCCCC1,4,.,-30,.,.,.,.,.,.,.,.,.
C/C(=N\NC(=O)c1ccc2c(c1)OCCO2)c1ccccc1,16,65*,48,96*,86*,89*,64*,2,87*,99*,94*,82*
COc1ccc(N2CCN(Cc3oc(CO)cc(=O)c3O)CC2)cc1,10,5,-8,-12,-5,12,10,.,.,.,.,.
COc1ccc(N/C=C\C(=O)c2ccc3c(c2)OCO3)cc1,-147,68*,69*,78*,51*,76*,59*,15,44,65*,54*,22
COc1ccc(N=Nc2ccc(O)c3ncccc23)cc1,28,39,31,-7,-17,-11,49,.,.,.,.,.
O=C(Nc1cc(Cl)cc(Cl)c1)c1cccc(OC(F)F)c1,24,11,12,14,-1,54*,.,42,33,69*,8,10
O=C(c1cc(-c2ccccc2)on1)N1CCCC1,26,-4,22,46,1,17,.,.,.,.,.,.
Cc1cc2ccccc2nc1-c1ccccc1F,0,.,-3,.,.,.,.,.,.,.,.,.

# Source: PubChem BioAssay
